Of roughly 7,900 targets only a part is listed; those with a hit were picked by preference. About 0.6% of all pairs of compound and target were hits.
How the values were obtained:
Test in all cases: log2 fold change, soluble protein after heating vs DMSO (PISA); higher = thermal stabilisation; K562 cells, 10 uM, 30 min; active = over 0.2 and 3.5 SD of the protein, either way, in both replicates (recomputed)
[1] = compound: CS(=O)(=O)c1ccc(-c2cnc(N)c(C(=O)Nc3ccccc3)n2)cc1
How it was run: (§1)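 Values are thermal stability changes relative to control samples and are taken from duplicates. They are stated as log2 fold changes. Before quantification by TMTpro 16plex LC-MS/MS with equalised channel sums, K562 cells at 2×10^6 cells/mL were treated with 10 μM compound for 30 min, heated in aliquots for 3 min across 48°C-58°C, pooled, extracted in PBS with 0.5% NP-40 at 4°C, and centrifuged at 21,000xg for 90 min to give the soluble supernatant.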

crizotinib = compound: C[C@@H](Oc1cc(-c2cnn(C3CCNCC3)c2)cnc1N)c1c(Cl)ccc(F)c1Cl [crizotinib]
How it was run: as §1

[2] = compound: C[C@@H]1COCCN1C2=NC(=NC(=C2)C3(CC3)S(=O)(=O)C)C4=C5C=CNC5=CC=C4
How it was run: as §1

[3] = compound: C[C@H](C1=CC=C(C=C1)C(=O)NC2=C3C=CNC3=NC=C2)N
How it was run: as §1

duvelisib = compound: C[C@H](Nc1ncnc2nc[nH]c12)c1cc2cccc(Cl)c2c(=O)n1-c1ccccc1 [duvelisib]
How it was run: as §1

gandotinib = compound: Cc1cc(Nc2cc(CN3CCOCC3)c3nc(C)c(Cc4ccc(Cl)cc4F)n3n2)n[nH]1 [gandotinib]
How it was run: as §1

tozasertib = compound: Cc1cc(Nc2cc(N3CCN(C)CC3)nc(Sc3ccc(NC(=O)C4CC4)cc3)n2)n[nH]1 [tozasertib]
How it was run: as §1

[4] = compound: Cc1cc(SCc2sc(-c3ccc(C(F)(F)F)cc3)nc2C)ccc1OCC(=O)O
How it was run: as §1

doramapimod = compound: Cc1ccc(-n2nc(C(C)(C)C)cc2NC(=O)Nc2ccc(OCCN3CCOCC3)c3ccccc23)cc1 [doramapimod]
How it was run: as §1

ispinesib = compound: Cc1ccc(C(=O)N(CCCN)[C@@H](c2nc3cc(Cl)ccc3c(=O)n2Cc2ccccc2)C(C)C)cc1 [ispinesib]
How it was run: as §1

Measured: log2 fold change

GCLM (UniProt P48507)
Chain of UniProt P48507 (P48507 whole entry, looked up): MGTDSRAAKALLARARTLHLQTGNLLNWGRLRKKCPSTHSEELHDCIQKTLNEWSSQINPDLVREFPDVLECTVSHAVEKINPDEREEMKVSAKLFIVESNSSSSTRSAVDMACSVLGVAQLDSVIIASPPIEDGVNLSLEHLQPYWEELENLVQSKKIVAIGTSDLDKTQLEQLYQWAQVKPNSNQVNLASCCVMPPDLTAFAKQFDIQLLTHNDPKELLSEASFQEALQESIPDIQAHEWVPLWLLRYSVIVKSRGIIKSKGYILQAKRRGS
inactive: [1] 0.058 | crizotinib -0.003 | [2] 0.042 | [3] -0.019 | duvelisib -0.007 | gandotinib -0.15 | tozasertib 0.108 | [4] 0.06 | doramapimod -0.072 | ispinesib 0.076

FIS1 (UniProt Q9Y3D6)
Chain of UniProt Q9Y3D6 (Q9Y3D6 whole entry, looked up): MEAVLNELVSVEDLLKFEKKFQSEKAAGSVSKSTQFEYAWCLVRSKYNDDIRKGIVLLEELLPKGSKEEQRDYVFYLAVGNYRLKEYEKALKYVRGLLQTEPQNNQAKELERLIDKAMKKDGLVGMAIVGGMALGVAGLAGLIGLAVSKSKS
active: [3] -0.286
inactive: [1] -0.017 | crizotinib 0.045 | [2] 0.037 | duvelisib -0.143 | gandotinib 0.032 | tozasertib 0.079 | [4] 0.071 | doramapimod 0.02 | ispinesib -0.007

GPAT4 (UniProt Q86UL3)
Chain of UniProt Q86UL3 (Q86UL3 whole entry, looked up): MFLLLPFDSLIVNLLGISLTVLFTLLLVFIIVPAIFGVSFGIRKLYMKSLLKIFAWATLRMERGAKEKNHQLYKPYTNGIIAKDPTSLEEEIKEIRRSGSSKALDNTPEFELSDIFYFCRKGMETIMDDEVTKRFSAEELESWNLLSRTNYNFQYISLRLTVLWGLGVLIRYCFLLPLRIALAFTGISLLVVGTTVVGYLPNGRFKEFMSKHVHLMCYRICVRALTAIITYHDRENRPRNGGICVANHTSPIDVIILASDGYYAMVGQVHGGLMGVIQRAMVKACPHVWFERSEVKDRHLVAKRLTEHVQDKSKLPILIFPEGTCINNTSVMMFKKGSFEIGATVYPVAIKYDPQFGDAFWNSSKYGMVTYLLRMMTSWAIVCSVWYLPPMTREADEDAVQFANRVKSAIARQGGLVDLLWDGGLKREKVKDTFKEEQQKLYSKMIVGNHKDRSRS
active: crizotinib 0.287
inactive: [1] 0.15 | [2] 0.066 | [3] -0.071 | duvelisib 0.017 | gandotinib -0.009 | tozasertib 0.063 | [4] 0.061 | doramapimod -0.063 | ispinesib 0.194

HNRNPC isoform 2 (UniProt P07910)
inactive: [1] -0.176 | crizotinib -0.061 | [2] -0.239 | [3] 0.532 | duvelisib -0.076 | gandotinib 0.197 | tozasertib 0.05 | [4] 0.125 | doramapimod 0.088 | ispinesib -0.35

GATA1 (UniProt P15976)
inactive: [1] 0.03 | crizotinib 0.16 | [2] -0.032 | [3] 0.046 | duvelisib -0.061 | gandotinib 0.112 | tozasertib 0.031 | [4] -0.071 | doramapimod 0.017 | ispinesib -0.063

HSPA8 (UniProt E9PK54)
inactive: [1] -0.05 | crizotinib -0.023 | [2] -0.272 | [3] 0.334 | duvelisib -0.05 | gandotinib 0.01 | tozasertib 0.033 | [4] 0.088 | doramapimod 0.143 | ispinesib 0.012

FASTKD1 (UniProt Q53R41)
Chain of UniProt Q53R41 (Q53R41 whole entry, looked up): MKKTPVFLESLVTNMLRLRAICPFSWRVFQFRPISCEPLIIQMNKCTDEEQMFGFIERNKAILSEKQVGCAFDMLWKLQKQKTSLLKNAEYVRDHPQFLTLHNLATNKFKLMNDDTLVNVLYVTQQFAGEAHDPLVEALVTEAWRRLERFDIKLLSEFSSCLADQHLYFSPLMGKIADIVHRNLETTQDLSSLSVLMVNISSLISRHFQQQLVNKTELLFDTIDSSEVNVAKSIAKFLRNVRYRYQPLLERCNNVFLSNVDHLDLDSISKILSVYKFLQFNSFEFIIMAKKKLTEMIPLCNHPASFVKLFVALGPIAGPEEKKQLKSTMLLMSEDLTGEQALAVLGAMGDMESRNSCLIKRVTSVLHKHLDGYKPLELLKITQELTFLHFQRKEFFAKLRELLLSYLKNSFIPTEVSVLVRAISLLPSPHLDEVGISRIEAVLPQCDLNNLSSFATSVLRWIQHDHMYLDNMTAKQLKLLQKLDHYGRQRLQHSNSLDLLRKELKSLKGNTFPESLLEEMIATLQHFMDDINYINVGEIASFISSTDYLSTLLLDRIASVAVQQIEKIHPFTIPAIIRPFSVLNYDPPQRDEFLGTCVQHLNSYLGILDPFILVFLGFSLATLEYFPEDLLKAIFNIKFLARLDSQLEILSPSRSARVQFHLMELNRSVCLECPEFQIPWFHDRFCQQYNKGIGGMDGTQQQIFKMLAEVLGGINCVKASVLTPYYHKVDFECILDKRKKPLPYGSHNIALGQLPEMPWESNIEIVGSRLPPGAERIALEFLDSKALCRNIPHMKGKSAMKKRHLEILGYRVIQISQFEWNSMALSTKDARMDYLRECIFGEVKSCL
inactive: [1] 0.097 | crizotinib 0.001 | [2] 0.097 | [3] -0.027 | duvelisib 0.035 | gandotinib -0.284 | tozasertib -0.253 | [4] 0.12 | doramapimod 0.037 | ispinesib -0.013

IDI1 isoform 2 (UniProt Q13907)
Chain of UniProt Q13907 (Q13907 whole entry, looked up): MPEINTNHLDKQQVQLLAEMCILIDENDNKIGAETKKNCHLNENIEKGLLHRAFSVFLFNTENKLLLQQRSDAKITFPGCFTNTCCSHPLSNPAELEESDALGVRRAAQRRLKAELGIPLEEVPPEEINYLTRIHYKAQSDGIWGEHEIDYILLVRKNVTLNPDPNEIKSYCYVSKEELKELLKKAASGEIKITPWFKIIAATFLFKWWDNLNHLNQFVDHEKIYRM
inactive: [1] 0.052 | crizotinib 0.093 | [2] 0.062 | [3] -0.018 | duvelisib 0.069 | gandotinib 0.014 | tozasertib 0.057 | [4] -0.028 | doramapimod -0.063 | ispinesib 0.045

GLS (UniProt O94925)
inactive: [1] 0.033 | crizotinib 0.05 | [2] 0.209 | [3] -0.049 | duvelisib 0.053 | gandotinib -0.17 | tozasertib 0.012 | [4] 0.054 | doramapimod -0.105 | ispinesib 0.118

H1FX (UniProt Q92522)
inactive: [1] -0.175 | crizotinib 0.091 | [2] -0.524 | [3] 0.432 | duvelisib -0.143 | gandotinib 0.13 | tozasertib 0.029 | [4] 0.021 | doramapimod 0.188 | ispinesib -0.016

FAT1 (UniProt Q14517)
active: doramapimod -0.435
inactive: [1] 0.027 | crizotinib 0.061 | [2] -0.054 | [3] 0.144 | duvelisib 0.026 | gandotinib 0.061 | tozasertib -0.124 | [4] 0.009 | ispinesib -0.096

FUT8 (UniProt Q9BYC5)
inactive: [1] 0.018 | crizotinib -0.235 | [2] 0.077 | [3] -0.011 | duvelisib -0.007 | gandotinib 0.034 | tozasertib -0.14 | [4] 0.178 | doramapimod -0.017 | ispinesib -0.148

FBXO6 (UniProt Q9NRD1)
Chain of UniProt Q9NRD1 (Q9NRD1 whole entry, looked up): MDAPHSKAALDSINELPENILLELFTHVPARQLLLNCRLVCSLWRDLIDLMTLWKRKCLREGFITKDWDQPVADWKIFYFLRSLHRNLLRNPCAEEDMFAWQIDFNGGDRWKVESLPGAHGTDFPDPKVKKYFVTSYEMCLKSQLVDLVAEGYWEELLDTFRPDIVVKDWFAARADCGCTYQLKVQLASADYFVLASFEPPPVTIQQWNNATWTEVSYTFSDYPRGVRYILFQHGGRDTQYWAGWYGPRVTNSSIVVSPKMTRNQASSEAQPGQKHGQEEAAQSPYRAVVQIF
inactive: [1] 0.035 | [2] 0.052 | [3] -0.082 | duvelisib 0.04 | gandotinib 0.088 | tozasertib 0.036 | [4] 0.036 | doramapimod -0.049
active: crizotinib 0.475 | ispinesib 0.39

HDAC7 isoform 5 (UniProt Q8WUI4)
active: [3] -0.281
inactive: [1] -0.027 | crizotinib -0.013 | [2] 0.016 | duvelisib 0.008 | gandotinib 0.011 | tozasertib -0.03 | [4] 0.028 | doramapimod -0.018 | ispinesib 0.185

GTF2H3 (UniProt Q13889)
Chain of UniProt Q13889 (Q13889 whole entry, looked up): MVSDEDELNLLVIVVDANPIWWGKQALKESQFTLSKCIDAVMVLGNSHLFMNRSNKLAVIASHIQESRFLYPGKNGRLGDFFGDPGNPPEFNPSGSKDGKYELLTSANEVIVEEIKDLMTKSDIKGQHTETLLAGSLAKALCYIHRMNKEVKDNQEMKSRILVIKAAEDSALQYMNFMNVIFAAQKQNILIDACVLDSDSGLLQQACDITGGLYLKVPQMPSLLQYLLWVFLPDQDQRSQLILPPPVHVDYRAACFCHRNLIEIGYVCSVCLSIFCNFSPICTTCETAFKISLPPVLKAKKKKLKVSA
inactive: [1] 0.061 | crizotinib 0.049 | [2] -0.012 | [3] -0.003 | duvelisib -0.047 | gandotinib -0.012 | tozasertib -0.031 | [4] -0.2 | doramapimod 0.021 | ispinesib 0.023

FBL (UniProt P22087)
inactive: [1] -0.054 | crizotinib 0.075 | [2] -0.266 | [3] 0.379 | duvelisib -0.084 | gandotinib 0.124 | tozasertib -0.043 | [4] -0.01 | doramapimod 0.279 | ispinesib 0.097

GLRX3 (UniProt O76003)
Chain of UniProt O76003 (O76003 whole entry, looked up): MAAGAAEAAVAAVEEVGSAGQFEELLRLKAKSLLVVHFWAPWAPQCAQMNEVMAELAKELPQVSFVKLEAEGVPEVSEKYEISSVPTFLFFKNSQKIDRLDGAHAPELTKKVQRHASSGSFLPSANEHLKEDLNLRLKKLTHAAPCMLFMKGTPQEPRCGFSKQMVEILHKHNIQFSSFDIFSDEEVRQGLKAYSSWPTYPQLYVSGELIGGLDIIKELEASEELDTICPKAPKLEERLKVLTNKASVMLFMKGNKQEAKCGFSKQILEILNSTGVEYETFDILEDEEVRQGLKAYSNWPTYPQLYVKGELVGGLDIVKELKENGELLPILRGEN
inactive: [1] 0.03 | crizotinib 0.098 | [2] 0.06 | [3] -0.068 | duvelisib 0.043 | gandotinib -0.094 | tozasertib 0.077 | [4] 0.041 | doramapimod -0.075 | ispinesib 0.068

HRC (UniProt P23327)
inactive: [1] 0.027 | crizotinib 0.096 | [3] 0.012 | duvelisib 0.062 | gandotinib 0.064 | tozasertib -0.053 | [4] -0.033 | doramapimod -0.033 | ispinesib 0.037
active: [2] -0.342

GNS (UniProt P15586)
inactive: [1] 0.001 | crizotinib -0.115 | [2] 0.046 | [3] -0.032 | duvelisib 0.016 | gandotinib 0.061 | tozasertib 0.014 | [4] -0.028 | doramapimod 0.016 | ispinesib -0.021

GTF3C4 (UniProt Q9UKN8)
inactive: [1] -0.011 | crizotinib 0.078 | [2] 0.04 | [3] -0.015 | duvelisib 0.035 | gandotinib -0.05 | tozasertib 0.059 | [4] -0.063 | doramapimod -0.019 | ispinesib 0.06

GOPC (UniProt Q9HD26)
inactive: [1] 0.218 | crizotinib 0.293 | [2] -0.043 | [3] 0.294 | duvelisib -0.003 | gandotinib 0.101 | tozasertib 0.144 | [4] 0.091 | doramapimod 0.061 | ispinesib 0.038

IFI30 (UniProt P13284)
inactive: [1] 0.013 | crizotinib -0.011 | [2] -0.083 | [3] -0.02 | duvelisib -0.129 | gandotinib 0.042 | tozasertib 0.027 | [4] 0.035 | doramapimod -0.044 | ispinesib 0.002

HEATR3 (UniProt Q7Z4Q2)
Chain of UniProt Q7Z4Q2 (Q7Z4Q2 whole entry, looked up): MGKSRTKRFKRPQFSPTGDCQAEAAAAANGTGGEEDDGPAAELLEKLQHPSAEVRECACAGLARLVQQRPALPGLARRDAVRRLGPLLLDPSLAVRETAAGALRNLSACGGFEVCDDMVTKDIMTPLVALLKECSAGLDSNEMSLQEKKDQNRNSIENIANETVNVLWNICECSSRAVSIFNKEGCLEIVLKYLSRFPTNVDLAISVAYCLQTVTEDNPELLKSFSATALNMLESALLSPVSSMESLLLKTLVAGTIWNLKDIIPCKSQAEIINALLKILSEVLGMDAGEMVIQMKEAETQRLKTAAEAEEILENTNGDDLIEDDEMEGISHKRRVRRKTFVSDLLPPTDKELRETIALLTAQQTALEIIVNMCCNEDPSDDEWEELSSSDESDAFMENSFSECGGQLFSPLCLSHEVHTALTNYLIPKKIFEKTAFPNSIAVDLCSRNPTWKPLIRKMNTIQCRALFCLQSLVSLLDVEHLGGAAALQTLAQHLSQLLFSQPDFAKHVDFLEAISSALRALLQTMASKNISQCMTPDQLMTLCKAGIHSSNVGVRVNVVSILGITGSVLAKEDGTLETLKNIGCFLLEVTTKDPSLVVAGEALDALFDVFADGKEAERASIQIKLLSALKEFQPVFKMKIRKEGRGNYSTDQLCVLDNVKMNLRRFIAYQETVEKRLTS
inactive: [1] -0.001 | crizotinib -0.171 | [2] 0.094 | [3] 0.123 | duvelisib 0.078 | gandotinib -0.377 | tozasertib 0.065 | [4] 0.146 | doramapimod 0.011 | ispinesib -0.006

GTF3C5 isoform 3 (UniProt Q9Y5Q8)
Chain of UniProt Q9Y5Q8 (Q9Y5Q8 whole entry, looked up): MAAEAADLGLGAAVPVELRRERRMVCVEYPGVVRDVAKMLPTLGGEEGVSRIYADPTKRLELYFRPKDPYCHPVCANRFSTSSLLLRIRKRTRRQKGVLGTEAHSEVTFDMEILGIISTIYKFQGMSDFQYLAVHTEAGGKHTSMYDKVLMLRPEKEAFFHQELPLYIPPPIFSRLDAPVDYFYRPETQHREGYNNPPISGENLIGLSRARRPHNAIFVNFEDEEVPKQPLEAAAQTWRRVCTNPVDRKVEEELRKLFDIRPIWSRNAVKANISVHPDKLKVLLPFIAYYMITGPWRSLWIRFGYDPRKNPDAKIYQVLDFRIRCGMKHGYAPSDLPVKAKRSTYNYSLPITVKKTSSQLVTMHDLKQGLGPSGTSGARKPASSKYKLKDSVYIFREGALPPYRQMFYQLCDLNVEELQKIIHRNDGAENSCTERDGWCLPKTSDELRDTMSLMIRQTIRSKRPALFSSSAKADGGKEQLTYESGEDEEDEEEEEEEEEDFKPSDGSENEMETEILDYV
inactive: [1] 0.01 | crizotinib 0.17 | [2] 0.016 | [3] 0.158 | duvelisib -0.106 | gandotinib 0.043 | tozasertib 0.063 | [4] 0.034 | doramapimod 0.095 | ispinesib -0.248

HTATIP2 isoform 3 (UniProt Q9BUP3)
active: duvelisib 0.294
inactive: [1] 0.014 | crizotinib -0.106 | [2] 0.023 | [3] -0.145 | gandotinib 0.003 | tozasertib 0.013 | [4] 0.027 | doramapimod 0.003 | ispinesib -0.111

GHDC (UniProt Q8N2G8)
Chain of UniProt Q8N2G8 (Q8N2G8 whole entry, looked up): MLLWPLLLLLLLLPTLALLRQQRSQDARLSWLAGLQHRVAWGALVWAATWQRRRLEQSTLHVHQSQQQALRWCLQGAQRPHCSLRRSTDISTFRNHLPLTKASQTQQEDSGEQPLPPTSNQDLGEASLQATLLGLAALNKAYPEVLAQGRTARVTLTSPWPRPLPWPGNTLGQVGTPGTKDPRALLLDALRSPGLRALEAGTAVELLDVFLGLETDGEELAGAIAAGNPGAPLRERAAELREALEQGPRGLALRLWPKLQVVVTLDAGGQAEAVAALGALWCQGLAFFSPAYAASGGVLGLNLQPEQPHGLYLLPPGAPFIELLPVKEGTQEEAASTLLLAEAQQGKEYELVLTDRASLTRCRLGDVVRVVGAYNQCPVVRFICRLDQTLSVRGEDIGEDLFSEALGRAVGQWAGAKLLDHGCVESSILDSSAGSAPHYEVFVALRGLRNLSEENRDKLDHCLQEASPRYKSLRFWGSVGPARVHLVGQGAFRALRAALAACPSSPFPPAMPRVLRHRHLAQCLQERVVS
inactive: [1] 0.041 | crizotinib -0.02 | [2] 0.021 | [3] -0.074 | duvelisib 0.043 | gandotinib 0.002 | tozasertib -0.01 | [4] -0.039 | doramapimod -0.041 | ispinesib -0.132

FMC1 (UniProt Q96HJ9)
Chain of UniProt Q96HJ9 (Q96HJ9 whole entry, looked up): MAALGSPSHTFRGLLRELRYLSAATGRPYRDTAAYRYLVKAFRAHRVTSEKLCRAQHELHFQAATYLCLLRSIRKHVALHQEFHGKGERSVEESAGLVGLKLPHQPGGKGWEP
inactive: [1] 0.021 | crizotinib 0.195 | [2] -0.157 | [3] 0.082 | duvelisib -0.046 | gandotinib 0.024 | tozasertib -0.058 | [4] -0.018 | doramapimod -0.137 | ispinesib -0.314

HAX1 (UniProt O00165)
inactive: [1] 0.02 | crizotinib -0.235 | [2] -0.043 | [3] 0.16 | duvelisib -0.062 | gandotinib -0.174 | tozasertib -0.071 | [4] 0.014 | doramapimod 0.035
active: ispinesib -0.59

GEMIN6 (UniProt Q8WXD5)
Chain of UniProt Q8WXD5 (Q8WXD5 whole entry, looked up): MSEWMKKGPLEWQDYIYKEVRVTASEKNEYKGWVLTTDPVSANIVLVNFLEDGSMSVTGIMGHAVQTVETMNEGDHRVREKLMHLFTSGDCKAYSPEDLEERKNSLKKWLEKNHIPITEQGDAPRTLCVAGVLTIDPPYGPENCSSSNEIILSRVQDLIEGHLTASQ
inactive: [1] -0.076 | crizotinib -0.055 | [2] 0.097 | [3] 0.091 | duvelisib 0.088 | gandotinib 0.034 | tozasertib -0.028 | [4] 0.034 | doramapimod -0.016 | ispinesib -0.017

Reference: the supplement of paper PMC10849652
